Test results published in the supplement of paper PMC10849652.
The full data set covers some 8,800 targets. This sample favours those with a hit. About 0.5% of all pairs of compound and target were hits.

Key:
Experiment in all cases: log2 fold change, soluble protein after heating vs DMSO (PISA); higher = thermal stabilisation; K562 lysate, 10 uM; active = over 0.2 and 3.5 SD of the protein, either way, in both replicates (recomputed)
nilotinib = compound: Cc1cn(-c2cc(NC(=O)c3ccc(C)c(Nc4nccc(-c5cccnc5)n4)c3)cc(C(F)(F)F)c2)cn1 [nilotinib]
Outline: (§1)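 K562 pellets were dounce-homogenised in PBS pH 7.4 with 1 mM MgCl2, and the crude extract at 1 mg/mL protein was treated with 10 μM compound for 30 min. Aliquots were heated for 3 min across 48°C-58°C, pooled, and brought to 0.5% NP-40 at 4°C; soluble protein was the supernatant after 21,000xg for 90 min. Soluble protein was quantified by TMTpro 16plex LC-MS/MS with channel sums equalised, and reported as log2 fold change in thermal stability against DMSO controls, with values from duplicates.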

[1] = compound: Cc1nc(Nc2n[nH]c3c2CN(C(=O)N[C@H](CN(C)C)c2ccccc2)C3(C)C)c2sccc2n1
Outline: as §1

dasatinib = compound: Cc1nc(Nc2ncc(C(=O)Nc3c(C)cccc3Cl)s2)cc(N2CCN(CCO)CC2)n1 [dasatinib]
Outline: as §1

[2] = compound: Cc1ncc(-c2ccnc(Nc3ccc(S(C)(=O)=O)cc3)n2)n1C(C)C
Outline: as §1

[3] = compound: Cn1cc(-c2ccc3c(c2)CCN3C(=O)Cc2cccc(C(F)(F)F)c2)c2c(N)ncnc21
Outline: as §1

quisinostat = compound: Cn1cc(CNCC2CCN(c3ncc(C(=O)NO)cn3)CC2)c2ccccc21 [quisinostat]
Outline: as §1

tipifarnib = compound: Cn1cncc1[C@@](N)(c1ccc(Cl)cc1)c1ccc2c(c1)c(-c1cccc(Cl)c1)cc(=O)n2C [tipifarnib]
Outline: as §1

[4] = compound: NC(=O)Nc1cc(-c2cccc(F)c2)sc1C(=O)N[C@H]1CCCNC1
Outline: as §1

[5] = compound: NC(=O)c1cnc(N[C@@H]2CCCC[C@@H]2N)nc1Nc1cccc(-n2nccn2)c1
Outline: as §1

[6] = compound: NC1(c2ccc(-c3nc4ccn5c(=O)[nH]nc5c4cc3-c3ccccc3)cc2)CCC1
Outline: as §1

Measured: log2 fold change

ERAL1 (UniProt O75616)
inactive: nilotinib 0 | [1] -0.001 | dasatinib 0.01 | [2] 0.003 | [3] 0.018 | quisinostat -0.078 | tipifarnib -0.027 | [4] 0.083 | [5] -0.052 | [6] 0.008

DVL2 (UniProt O14641)
Chain of UniProt O14641 (O14641 whole entry, looked up): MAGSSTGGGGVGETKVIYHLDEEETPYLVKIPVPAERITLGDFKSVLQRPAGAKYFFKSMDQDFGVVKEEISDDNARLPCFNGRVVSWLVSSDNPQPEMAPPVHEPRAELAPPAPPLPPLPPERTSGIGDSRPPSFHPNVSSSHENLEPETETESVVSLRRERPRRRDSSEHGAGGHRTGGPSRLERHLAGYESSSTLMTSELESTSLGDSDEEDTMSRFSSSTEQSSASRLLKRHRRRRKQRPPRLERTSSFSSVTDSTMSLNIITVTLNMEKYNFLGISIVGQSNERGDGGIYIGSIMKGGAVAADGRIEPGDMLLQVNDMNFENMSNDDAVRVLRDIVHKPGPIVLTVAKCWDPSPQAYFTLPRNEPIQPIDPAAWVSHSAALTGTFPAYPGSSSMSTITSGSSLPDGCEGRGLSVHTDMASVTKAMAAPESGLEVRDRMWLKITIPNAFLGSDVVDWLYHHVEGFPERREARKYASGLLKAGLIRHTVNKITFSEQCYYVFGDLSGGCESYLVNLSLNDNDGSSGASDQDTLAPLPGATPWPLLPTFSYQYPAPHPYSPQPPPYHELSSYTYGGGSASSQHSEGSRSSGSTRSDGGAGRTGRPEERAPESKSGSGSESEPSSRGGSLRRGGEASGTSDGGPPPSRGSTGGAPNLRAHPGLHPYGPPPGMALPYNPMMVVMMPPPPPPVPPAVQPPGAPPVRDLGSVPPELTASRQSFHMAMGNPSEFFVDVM
inactive: nilotinib -0.03 | [1] -0.003 | dasatinib -0.114 | [2] 0.027 | [3] -0.063 | quisinostat -0.13 | tipifarnib -0.027 | [4] 0.102 | [5] 0.236 | [6] -0.097

EDC4 (UniProt Q6P2E9)
inactive: nilotinib 0 | [1] 0.007 | dasatinib -0.058 | [2] 0.007 | [3] -0.002 | quisinostat -0.071 | tipifarnib -0.001 | [4] 0.01 | [5] 0.027 | [6] 0.011

FIG4 (UniProt Q92562)
inactive: nilotinib -0.02 | [1] 0.144 | dasatinib -0.007 | [2] 0.08 | [3] 0.145 | quisinostat 0.077 | tipifarnib -0.038 | [4] 0.013 | [5] -0.066 | [6] 0.06

ETFRF1 (UniProt Q6IPR1)
Chain of UniProt Q6IPR1 (Q6IPR1 whole entry, looked up): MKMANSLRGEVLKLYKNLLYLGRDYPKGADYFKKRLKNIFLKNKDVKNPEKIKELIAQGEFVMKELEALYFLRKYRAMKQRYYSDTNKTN
inactive: nilotinib -0.038 | [1] 0.032 | dasatinib -0.01 | [2] -0.02 | [3] 0.062 | quisinostat 0.088 | tipifarnib 0.117 | [4] -0.028 | [5] 0.071 | [6] 0.046

FAM114A2 (UniProt Q9NRY5)
Chain of UniProt Q9NRY5 (Q9NRY5 whole entry, looked up): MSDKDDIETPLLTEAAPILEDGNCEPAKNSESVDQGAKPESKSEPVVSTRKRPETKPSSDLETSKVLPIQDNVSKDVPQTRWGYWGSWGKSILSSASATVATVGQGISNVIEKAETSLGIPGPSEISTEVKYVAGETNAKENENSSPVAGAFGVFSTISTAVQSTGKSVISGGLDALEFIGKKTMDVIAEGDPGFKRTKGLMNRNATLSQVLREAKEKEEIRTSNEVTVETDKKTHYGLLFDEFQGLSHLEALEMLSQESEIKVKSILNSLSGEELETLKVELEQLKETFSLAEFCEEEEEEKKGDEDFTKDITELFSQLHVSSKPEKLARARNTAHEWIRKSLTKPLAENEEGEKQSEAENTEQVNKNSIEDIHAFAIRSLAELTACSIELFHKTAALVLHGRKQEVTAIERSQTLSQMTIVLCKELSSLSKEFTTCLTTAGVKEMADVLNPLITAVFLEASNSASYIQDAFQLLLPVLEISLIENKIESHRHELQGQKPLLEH
inactive: nilotinib 0.152 | [1] 0.053 | dasatinib -0.028 | [2] 0.031 | [3] 0.002 | quisinostat 0.02 | tipifarnib -0.231 | [4] 0 | [5] 0.009 | [6] -0.071

ECH1 (UniProt Q13011)
inactive: nilotinib -0.008 | [1] -0.019 | dasatinib 0.195 | [2] -0.003 | [3] 0.02 | quisinostat -0.008 | tipifarnib 0.022 | [4] 0.001 | [5] -0.022 | [6] 0.193

EIF2B4 isoform 2 (UniProt Q9UI10)
inactive: nilotinib -0.002 | [1] 0.004 | dasatinib -0.022 | [2] 0.003 | [3] 0.011 | quisinostat 0 | tipifarnib 0.037 | [4] 0.074 | [5] -0.003 | [6] 0.002

FXR2 (UniProt P51116)
inactive: nilotinib -0.066 | [1] 0.032 | dasatinib -0.027 | [2] 0.003 | [3] 0.074 | quisinostat 0.025 | tipifarnib 0.015 | [4] -0.034 | [5] -0.012 | [6] -0.003

ENO2 (UniProt P09104)
inactive: nilotinib 0.006 | [1] 0.017 | dasatinib 0.036 | [2] 0.025 | [3] 0 | quisinostat -0.03 | tipifarnib -0.021 | [4] 0.001 | [5] -0.043 | [6] 0.003

FOXJ3 (UniProt Q9UPW0)
inactive: nilotinib 0.156 | [1] -0.053 | dasatinib -0.013 | [2] -0.008 | [3] -0.063 | quisinostat -0.055 | tipifarnib -0.017 | [4] 0.042 | [5] 0.017 | [6] -0.115

EPS8L2 (UniProt Q9H6S3)
inactive: nilotinib -0.011 | [1] 0.05 | dasatinib 0.051 | [2] -0.121 | [3] 0.053 | quisinostat 0.013 | tipifarnib 0.013 | [4] 0.058 | [5] -0.01 | [6] 0.013

FKBP8 isoform 2 (UniProt Q14318)
Chain of UniProt Q14318 (Q14318 whole entry, looked up): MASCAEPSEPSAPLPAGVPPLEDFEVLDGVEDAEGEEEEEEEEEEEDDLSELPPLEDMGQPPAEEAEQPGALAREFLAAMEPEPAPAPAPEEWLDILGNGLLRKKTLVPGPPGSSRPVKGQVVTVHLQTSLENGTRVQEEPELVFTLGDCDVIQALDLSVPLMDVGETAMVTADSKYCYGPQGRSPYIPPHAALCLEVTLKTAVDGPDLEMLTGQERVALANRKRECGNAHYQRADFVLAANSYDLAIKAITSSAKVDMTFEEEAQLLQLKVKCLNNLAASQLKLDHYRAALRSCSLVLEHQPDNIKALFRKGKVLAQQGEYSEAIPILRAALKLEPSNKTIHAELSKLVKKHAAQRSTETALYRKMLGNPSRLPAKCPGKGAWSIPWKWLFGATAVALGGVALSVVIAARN
inactive: nilotinib -0.019 | [1] -0.055 | dasatinib -0.056 | [2] 0.014 | [3] 0.011 | quisinostat -0.21 | tipifarnib -0.005 | [4] 0.067 | [5] 0.02 | [6] 0.005

FLAD1 (UniProt Q8NFF5)
inactive: nilotinib 0.051 | [1] -0.026 | dasatinib 0.002 | [2] 0.024 | [3] 0.019 | quisinostat -0.129 | tipifarnib 0 | [4] 0.03 | [5] 0.017 | [6] -0.026

FIGNL1 (UniProt Q6PIW4)
Chain of UniProt Q6PIW4 (Q6PIW4 whole entry, looked up): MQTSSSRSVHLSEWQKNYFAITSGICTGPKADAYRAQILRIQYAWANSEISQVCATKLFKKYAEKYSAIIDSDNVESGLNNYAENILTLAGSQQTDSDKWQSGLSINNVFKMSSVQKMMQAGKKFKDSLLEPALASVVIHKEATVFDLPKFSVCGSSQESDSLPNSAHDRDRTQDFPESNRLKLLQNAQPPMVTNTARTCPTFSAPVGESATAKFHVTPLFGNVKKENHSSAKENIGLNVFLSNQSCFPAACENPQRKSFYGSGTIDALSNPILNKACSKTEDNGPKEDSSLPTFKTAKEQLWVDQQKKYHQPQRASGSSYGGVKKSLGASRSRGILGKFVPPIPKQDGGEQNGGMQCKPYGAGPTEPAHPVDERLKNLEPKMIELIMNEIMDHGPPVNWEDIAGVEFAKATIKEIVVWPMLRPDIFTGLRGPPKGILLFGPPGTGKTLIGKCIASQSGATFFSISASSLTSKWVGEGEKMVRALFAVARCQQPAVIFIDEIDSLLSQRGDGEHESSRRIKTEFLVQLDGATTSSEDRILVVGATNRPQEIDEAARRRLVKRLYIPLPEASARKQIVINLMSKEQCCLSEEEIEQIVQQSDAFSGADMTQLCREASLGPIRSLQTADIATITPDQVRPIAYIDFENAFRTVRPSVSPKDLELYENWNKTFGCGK
inactive: nilotinib -0.011 | [1] 0.037 | dasatinib -0.101 | [2] 0.054 | [3] 0.068 | quisinostat -0.08 | tipifarnib -0.044 | [4] 0.035 | [5] -0.02 | [6] -0.035

FIBP (UniProt O43427)
Chain of UniProt O43427 (O43427 whole entry, looked up): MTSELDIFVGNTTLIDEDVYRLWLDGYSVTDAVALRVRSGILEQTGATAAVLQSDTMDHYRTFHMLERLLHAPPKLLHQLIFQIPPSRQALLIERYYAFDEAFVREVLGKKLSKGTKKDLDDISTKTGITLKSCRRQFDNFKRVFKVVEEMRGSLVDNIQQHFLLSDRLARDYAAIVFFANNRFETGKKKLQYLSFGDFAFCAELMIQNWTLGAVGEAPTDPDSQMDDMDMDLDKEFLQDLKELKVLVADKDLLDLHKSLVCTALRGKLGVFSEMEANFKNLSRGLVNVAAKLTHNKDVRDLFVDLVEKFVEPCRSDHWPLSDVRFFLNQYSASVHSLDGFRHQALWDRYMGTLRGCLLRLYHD
inactive: nilotinib -0.001 | [1] 0.036 | dasatinib 0.013 | [2] -0.024 | [3] -0.043 | quisinostat 0.019 | tipifarnib -0.037 | [4] 0.024 | [5] 0 | [6] 0

GBA2 (UniProt Q9HCG7)
inactive: nilotinib -0.063 | [1] 0.114 | dasatinib 0.059 | [2] -0.079 | [3] 0.034 | quisinostat -0.101 | tipifarnib -0.213 | [4] 0.023 | [5] 0.058 | [6] -0.074

DST (UniProt Q03001)
inactive: nilotinib -0.002 | [1] -0.035 | dasatinib -0.023 | [2] 0.045 | [3] -0.06 | quisinostat -0.118 | tipifarnib 0.069 | [4] 0.022 | [5] 0.027 | [6] -0.107

ENO1 isoform 2 (UniProt P06733)
inactive: nilotinib 0.01 | [1] -0.009 | dasatinib 0.021 | [2] -0.036 | [3] -0.012 | quisinostat -0.038 | tipifarnib 0.035 | [4] -0.007 | [5] -0.008 | [6] 0.004

ERCC4 (UniProt Q92889)
Chain of UniProt Q92889 (Q92889 whole entry, looked up): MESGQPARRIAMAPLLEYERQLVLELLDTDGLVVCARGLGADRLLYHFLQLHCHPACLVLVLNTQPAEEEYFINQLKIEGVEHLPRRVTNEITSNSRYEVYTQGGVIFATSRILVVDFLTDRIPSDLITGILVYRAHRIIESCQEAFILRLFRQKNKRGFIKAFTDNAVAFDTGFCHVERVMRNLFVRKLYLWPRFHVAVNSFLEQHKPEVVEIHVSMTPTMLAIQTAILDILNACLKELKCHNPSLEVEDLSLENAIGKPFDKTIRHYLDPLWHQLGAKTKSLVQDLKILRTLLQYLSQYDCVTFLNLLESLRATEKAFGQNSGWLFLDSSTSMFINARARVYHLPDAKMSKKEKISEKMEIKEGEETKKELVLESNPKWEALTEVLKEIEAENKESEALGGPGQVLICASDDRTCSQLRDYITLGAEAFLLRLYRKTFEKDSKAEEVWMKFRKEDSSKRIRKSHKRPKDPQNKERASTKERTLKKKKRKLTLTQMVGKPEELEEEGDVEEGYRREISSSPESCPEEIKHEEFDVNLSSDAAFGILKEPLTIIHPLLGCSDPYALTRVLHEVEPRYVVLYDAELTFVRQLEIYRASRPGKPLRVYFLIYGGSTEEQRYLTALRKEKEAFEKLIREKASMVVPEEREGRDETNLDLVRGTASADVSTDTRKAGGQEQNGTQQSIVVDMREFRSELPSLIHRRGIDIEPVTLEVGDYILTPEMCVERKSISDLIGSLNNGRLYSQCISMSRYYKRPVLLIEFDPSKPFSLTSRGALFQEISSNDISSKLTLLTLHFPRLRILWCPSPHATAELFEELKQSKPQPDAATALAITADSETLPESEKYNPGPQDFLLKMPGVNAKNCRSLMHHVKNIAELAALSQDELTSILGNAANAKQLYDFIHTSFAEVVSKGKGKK
inactive: nilotinib -0.047 | [1] -0.002 | dasatinib 0.01 | [2] -0.05 | [3] 0.033 | quisinostat -0.105 | tipifarnib -0.007 | [4] 0.041 | [5] 0.027 | [6] -0.004

FAM83D (UniProt Q9H4H8)
inactive: nilotinib -0.042 | [1] 0.004 | dasatinib -0.026 | [2] 0.008 | [3] -0.033 | quisinostat -0.061 | tipifarnib -0.02 | [4] -0.019 | [5] 0.05 | [6] 0.01

FDFT1 (UniProt P37268)
inactive: nilotinib 0.032 | [1] -0.048 | dasatinib -0.012 | [2] -0.037 | [3] -0.008 | quisinostat -0.014 | tipifarnib -0.053 | [4] 0.005 | [5] 0.042 | [6] -0.025

EEF1AKMT4 (UniProt P0DPD7)
inactive: nilotinib -0.01 | [1] -0.064 | dasatinib -0.051 | [2] 0.04 | [3] -0.109 | quisinostat 0.075 | tipifarnib 0.004 | [4] 0.105 | [5] 0.096 | [6] -0.064

ENY2 (UniProt Q9NPA8)
Chain of UniProt Q9NPA8 (Q9NPA8 whole entry, looked up): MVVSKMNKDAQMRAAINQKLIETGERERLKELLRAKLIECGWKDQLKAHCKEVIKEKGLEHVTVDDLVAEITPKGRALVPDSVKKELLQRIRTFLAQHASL
inactive: nilotinib -0.054 | [1] -0.002 | dasatinib 0.045 | [2] 0.007 | [3] 0.033 | quisinostat -0.03 | tipifarnib 0.085 | [4] -0.03 | [5] -0.022 | [6] -0.007

ERLIN2 (UniProt O94905)
Chain of UniProt O94905 (O94905 whole entry, looked up): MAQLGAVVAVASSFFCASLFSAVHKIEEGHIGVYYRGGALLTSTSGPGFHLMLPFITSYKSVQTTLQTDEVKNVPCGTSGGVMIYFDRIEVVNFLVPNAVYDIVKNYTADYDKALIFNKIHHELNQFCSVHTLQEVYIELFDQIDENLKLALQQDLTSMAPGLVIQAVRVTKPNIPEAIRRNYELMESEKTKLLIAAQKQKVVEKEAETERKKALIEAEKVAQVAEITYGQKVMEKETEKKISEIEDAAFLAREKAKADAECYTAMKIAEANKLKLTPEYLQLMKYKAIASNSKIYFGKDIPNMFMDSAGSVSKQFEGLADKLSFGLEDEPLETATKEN
inactive: nilotinib -0.009 | [1] 0.001 | dasatinib -0.013 | [2] -0.019 | [3] 0.03 | quisinostat 0.021 | tipifarnib 0.012 | [4] -0.038 | [5] 0.012 | [6] -0.01

FOXK1 (UniProt P85037)
inactive: nilotinib -0.006 | [1] -0.014 | dasatinib -0.065 | [2] -0.038 | [3] 0.004 | quisinostat -0.031 | tipifarnib -0.042 | [4] -0.002 | [5] -0.011 | [6] 0.007

EFCAB14 (UniProt O75071)
Chain of UniProt O75071 (O75071 whole entry, looked up): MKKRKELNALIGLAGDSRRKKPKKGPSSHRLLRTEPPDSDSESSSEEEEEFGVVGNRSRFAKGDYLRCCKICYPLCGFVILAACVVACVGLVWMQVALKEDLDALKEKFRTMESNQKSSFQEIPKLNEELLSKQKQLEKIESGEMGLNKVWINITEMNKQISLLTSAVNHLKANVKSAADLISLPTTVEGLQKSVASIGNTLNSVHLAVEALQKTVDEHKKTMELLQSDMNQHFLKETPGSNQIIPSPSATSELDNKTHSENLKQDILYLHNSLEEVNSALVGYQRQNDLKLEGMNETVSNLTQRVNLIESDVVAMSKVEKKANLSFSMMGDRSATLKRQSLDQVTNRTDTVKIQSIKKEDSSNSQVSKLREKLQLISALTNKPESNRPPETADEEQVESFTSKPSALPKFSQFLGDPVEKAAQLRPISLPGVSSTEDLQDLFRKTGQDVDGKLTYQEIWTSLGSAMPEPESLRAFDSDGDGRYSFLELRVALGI
inactive: nilotinib -0.16 | [1] 0.016 | dasatinib 0.049 | [2] 0.001 | [3] -0.005 | quisinostat -0.001 | tipifarnib 0.013 | [4] 0.053 | [5] -0.005 | [6] 0.013

ENSA isoform 3 (UniProt O43768)
inactive: nilotinib -0.022 | [1] -0.011 | dasatinib 0.07 | [2] 0.013 | [3] -0.002 | quisinostat 0.051 | tipifarnib -0.002 | [4] -0.025 | [5] -0.029 | [6] 0.021

GEMIN2 (UniProt O14893)
Chain of UniProt O14893 (O14893 whole entry, looked up): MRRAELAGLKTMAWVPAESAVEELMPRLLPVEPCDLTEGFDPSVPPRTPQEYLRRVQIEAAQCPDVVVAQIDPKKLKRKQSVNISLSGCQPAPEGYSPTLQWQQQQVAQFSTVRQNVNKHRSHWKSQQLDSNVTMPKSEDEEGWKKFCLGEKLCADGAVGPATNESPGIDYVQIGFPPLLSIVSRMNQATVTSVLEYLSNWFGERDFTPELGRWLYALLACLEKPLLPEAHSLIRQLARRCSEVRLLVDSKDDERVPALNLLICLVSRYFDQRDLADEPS
inactive: nilotinib -0.019 | [1] 0.014 | dasatinib -0.03 | [2] 0.032 | [3] -0.033 | quisinostat 0.142 | tipifarnib 0.059 | [4] 0.004 | [5] -0.039 | [6] 0.049
